Reference: PubChem BioAssay AID1159580 (chemical genetic matrix, 2015)
About 2,000 (36%) of roughly 5,500 compounds were called active. Another 18% or so got no clear call; they are omitted. No stated cut-off is given here; in the data, active means normalized growth mostly below about 0.91 (no sharp cut-off); inconclusive means no clear call, values can overlap the other calls; inactive means mostly above about 0.92. Some of the results follow.

Experiment: chemical genetic growth profiling, strain panel (AID 1159580);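 further: tested at 20 µM; growth read once vehicle control cultures reached saturation at 30 °C; 1 = growth at the plate median or of vehicle wells; lower values mean less growth of the strain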
Settings: S. cerevisiae deletion strains, growth OD

Measured: normalized growth

COc1cccc2c1CCC1=CC(=O)CC[C@@]12C
inactive: locus YAL013W, strain DEP1, active compounds read low 0.996 | locus YAL021C, strain ccr4, active compounds read low 1.02 | locus YAL026C, strain drs2, active compounds read low 1.01 | locus YAL030W, strain snc1, active compounds read low 0.986 | locus YBL061C, strain skt5, active compounds read low 0.989 | locus YBR009C, strain hhf1, active compounds read low 0.992 | locus YBR021W, strain FUR4, active compounds read low 0.966 | locus YBR023C, strain chs3, active compounds read low 1.01 | locus YBR171W, strain sec66, active compounds read low 0.987 | locus YBR229C, strain ROT2, active compounds read low 1 | locus YBR231C, strain swc5, active compounds read low 1.02 | locus YBR279W, strain paf1, active compounds read low 1 | locus YCL011C, strain gbp2, active compounds read low 0.997 | locus YCL016C, strain dcc1, active compounds read low 0.999 | locus YCL029C, strain bik1, active compounds read low 0.985 | locus YCL069W, strain vba3, active compounds read low 0.993 | locus YCR088W, strain abp1, active compounds read low 0.994 | locus YDL005C, strain med2, active compounds read low 1.02 | locus YDL035C, strain GPR1, active compounds read low 0.976 | locus YDL040C, strain nat1, active compounds read low 1 | locus YDL074C, strain BRE1, active compounds read low 0.944 | locus YDL101C, strain DUN1, active compounds read low 1.01 | locus YDL134C, strain PPH21, active compounds read low 0.995 | locus YDL185W, strain tfp1, active compounds read low 1 | locus YDL192W, strain arf1, active compounds read low 0.993 | locus YDR001C, strain nth1, active compounds read low 1 | locus YDR069C, strain doa4, active compounds read low 0.987 | locus YDR101C, strain arx1, active compounds read low 0.981 | locus YDR137W, strain rgp1, active compounds read low 1.07 | locus YDR150W, strain NUM1, active compounds read low 1 | locus YDR159W, strain sac3, active compounds read low 0.997 | locus YDR162C, strain NBP2, active compounds read low 0.966 | locus YDR195W, strain ref2 1.04 | locus YDR297W, strain sur2, active compounds read low 0.995 | locus YDR318W, strain mcm21, active compounds read low 0.973 | locus YDR334W, strain swr1, active compounds read low 1.02 | locus YDR335W, strain msn5, active compounds read low 1.01 | locus YDR388W, active compounds read low 0.989 | locus YDR392W, strain spt3, active compounds read low 0.984 | locus YDR502C, strain sam2, active compounds read low 0.961 | locus YEL003W, strain gim4, active compounds read low 1 | locus YEL037C, strain rad23, active compounds read low 0.993 | locus YEL061C, strain CIN8 (second series), active compounds read low 1.01 | locus YEL061C, strain CIN8, active compounds read low 1 | locus YER015W, strain faa2, active compounds read low 1.01 | locus YER016W, strain bim1, active compounds read low 1 | locus YER110C, active compounds read low 0.983 | locus YER111C, strain swi4, active compounds read low 1 | locus YER155C, strain BEM2 (second series), active compounds read low 0.989 | locus YER155C, strain BEM2, active compounds read low 1 | locus YER167W, strain BCK2, active compounds read low 0.996 | locus YFR010W, strain ubp6, active compounds read low 1.01 | locus YGL078C, strain dbp3, active compounds read low 0.998 | locus YGL086W, strain mad1, active compounds read low 0.987 | locus YGL167C, strain pmr1, active compounds read low 1 | locus YGL173C, strain kem1, active compounds read low 0.993 | locus YGL227W, strain vid30, active compounds read low 1.01 | locus YGL240W, strain doc1, active compounds read low 0.995 | locus YGL248W, strain PDE1, active compounds read low 0.996 | locus YGL253W, strain hxk2, active compounds read low 1.02 | locus YGR078C, strain PAC10, active compounds read low 0.983 | locus YGR135W, strain pre9, active compounds read low 0.939 | locus YGR229C, strain SMI1, active compounds read low 0.98 | locus YGR252W, strain gcn5, active compounds read low 0.814 | locus YHR013C, strain ard1, active compounds read low 0.967 | locus YHR027C, strain rpn1, active compounds read low 1.01 | locus YHR030C, strain SLT2, active compounds read low 0.994 | locus YHR079C, strain IRE1 (second series), active compounds read low 0.973 | locus YHR094C, strain hxt1, active compounds read low 0.998 | locus YHR129C, strain ARP1, active compounds read low 0.995 | locus YHR142W, strain chs7, active compounds read low 0.975 | locus YHR200W, strain rpn10, active compounds read low 0.989 | locus YIL066C, strain RNR3, active compounds read low 0.955 | locus YIL073C, strain SPO22, active compounds read low 0.949 | locus YIL125W, strain kgd1, active compounds read low 0.992 | locus YIR030C, strain dcg1, active compounds read low 0.983 | locus YJL092W, strain hpr5, active compounds read low 1.02 | locus YJL095W, strain BCK1 (second series), active compounds read low 1 | locus YJL095W, strain BCK1, active compounds read low 0.972 | locus YJL115W, strain asf1, active compounds read low 1.01 | locus YJL129C, strain trk1, active compounds read low 0.973 | locus YJL134W, strain LCB3, active compounds read low 1.01 | locus YJL154C, strain vps35, active compounds read low 1 | locus YJL164C, strain tpk1, active compounds read low 0.996 | locus YJL166W, strain qcr8, active compounds read low 0.987 | locus YJL168C, strain set2, active compounds read low 0.984 | locus YJL187C, strain SWE1 (second series), active compounds read low 0.989 | locus YJR043C, strain POL32, active compounds read low 0.97
